TGFb inhibitor – TGF-b pathway inhibition. HepG2 CAGA-GFP TGF-b/SMAD3 reporter, GFP fluorescence, 18 h; TGF-beta stimulated, 500 pg/mL final. Potency, µM (titrated, usually from 46.1 µM), inactives show top-dose activity, negative = inhibition, actives largely listed as inhibitors. hit rate 1.2% among 410,000. AID 588855; also: % is scaled to controls: 0 for no effect and ±100 for the full control effect; nearly all actives have a fitted effect of over 65% in size
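HEPG2 CAGA-GFP reporter cells (1000/well, DMEM with 1% FBS) received compounds, then recombinant TGF-beta at 500 pg/mL final for 18 hours at 37 degrees C. Per-cell GFP summed per well was normalised to unstimulated and stimulated DMSO controls before curve fitting.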
HepG2 tox – HepG2 cytotoxicity, counter-screen for TGF-b inhibitors; HepG2 CAGA-GFP viability, ATP luminescence, 18 h; Potency, µM (doses to about 46.1 µM), for the others: top-dose activity change, negative = cytotoxicity, hits mostly cytotoxic; hit rate 0.76% among 410,000
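HepG2 CAGA-GFP cells (1000/well, DMEM with 1% FBS) received compound, then TGF-beta at 500 pg/mL final, and were incubated 18 hours at 37 degrees C. Viability was read by CellTiter-Glo luminescence. Media-only wells were set as complete cell-killing and DMSO as no toxicity.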
HT1080 IDH1KD tx – toxicity to HT-1080 IDH1 knockdown cells (counter line) | HT-1080 IDH1 knockdown viability, ATP luminescence, 48 h | Potency, µM (titrated, usually from 46.1 µM), for inactives: top-dose activity, negative = toxicity, most hits filed as cytotoxic | hit rate 2% among 360,000 | AID 686971;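 also: 0% = DMSO wells and -100% = cell-free medium wells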
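After a 2 h attachment period, IDH1KD HT-1080 cells took pin-transferred compound for 48 h at 37 °C; ATP-based luminescence after 10 min room-temperature reagent incubation reported viability.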
HT1080NT lethal – kills 2HG-producing HT-1080-NT fibrosarcoma cells | HT-1080-NT fibrosarcoma viability, CellTiter-Glo ATP luminescence, 48 h | Potency, µM (top dose mostly 46.1 µM), for inactives: at the top dose activity, negative = less viability, usual class: cytotoxic | hit rate 1.6% among 360,000;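 also: NT is the 2HG producing partner of a matched IDH1 knockdown line; 0% = DMSO-treated cells and -100% = media-only wells without cells; nearly all actives have a fitted effect of over 55% in size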
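750 cells/well, RPMI + 5% FBS; 2 h settle, compound pin-transfer, 48 h at 37 degrees C. CellTiter-Glo 10 min RT, luminescence. Normalized to DMSO and media-only wells.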
ATXN2 expr inh – reduces ATXN2 reporter expression in HEK-293 cells; HEK-293 ATXN2-luciferase reporter, luminescence, 24 h; Potency, µM (series often up to 57 µM), inactives show at the highest dose activity change, negative = inhibition, most hits filed as inhibitors; hit rate 0.72% among 360,000; also: % is scaled to controls: 0 for no effect and ±100 for the full control effect; nearly all actives have a fitted effect of over 55% in size
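ATXN2-luciferase reporter cells (luciferase flanked by upstream and downstream ATXN2 gene portions) were treated 24 h at 37 °C with compounds at up to 57 uM. SteadyGlo luminescence gave expression; GF-AFC fluorescence gave viability.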
ATXN viability – reduces viability in counter-screen for ATXN expression inhibitors; S2 cells (HEK-293 line with an ATXN2-luciferase reporter) viability, CellTiter-Fluor protease fluorescence, 24 h; Potency, µM (highest dose often 56.7 µM), most hits filed as cytotoxic; hit rate 0.49% among 400,000; also: nearly all actives have a fitted effect of over 40% in size
* = called active by the depositor; i = inactive; ? = inconclusive; / = no result given; [ ] = dose if it differs, or a comment. Shown are actives, neighbours in structure and some others; about 3.9% of the full set was active somewhere. Calls follow the shape of the dose curve; as a rule, active = well fitted curve in the direction sought with a large enough effect; inconclusive = small, poorly fitted or top-dose-only effect, or another doubt; inactive = no such curve, though single readings can be large; an effect the other way counts as inactive or inconclusive. Potency is read from the fitted curve at half-maximal effect.

SMILES	TGFb inhibitor	HepG2 tox	HT1080 IDH1KD tx	HT1080NT lethal	ATXN2 expr inh	ATXN viability
COc1cc2nc(N3CCCN(C)CC3)nc(NC3CCCCC3)c2cc1OC	/	/	?	17.8µM*	/	/
CCc1ccc(C2=NNC(=Nc3cccc(S(=O)(=O)N(C)C)c3)SC2)cc1	12.6µM*	-40.8%	?	20.6µM*	?	?
Cc1ccc2oc3nc(C)c(C(=O)O)cc3c(=O)c2c1	?	11.2µM*	?	-27.0%	11.3%	i
O=C(NC1CCCCC1)c1n[nH]c2c1CCCCC2	16.0%	-48.6%	-28.2%	?	10µM*	i
Cc1ccc(NC(=O)c2cc(N3C(=O)C=CC3=O)ccc2N2CCOCC2)cc1	-11.7%	-45.3%	23.1µM*	?	?	?
CCCn1c(NC(=O)c2ccccc2)nc2ccccc21	?	-3.6%	-29.6%	-22.6%	7.1%	i
CC(C)C(NC(=O)c1ccccn1)c1nnc2n1CCN(Cc1ccc3ccccc3c1)CC2 (stereo not given)	/	/	/	/	/	i
C/C(CCc1ccc2c(c1)OCO2)=N\NC(=S)NC(C)C	?	-71.0%	0.9%	-3.9%	7.94µM*	7.08µM*
Cc1[nH]c2ccccc2c1C1(O)C(=O)N(Cc2ccc(Cl)cc2)c2ccccc21 (stereo not given)	/	-101.0%	/	/	/	/
COC(=O)c1ccc(CN2C[C@H](Sc3ccccn3)C[C@H]2C(=O)N(C)C)cc1	/	/	/	/	/	i
CCOc1ccc(Nc2cc(C)c3ccccc3n2)cc1	?	-38.3%	-29.9%	-21.9%	13.7%	i
Clc1ccc(-n2cccc2CN2CCOc3ccc(CN4CCOCC4)cc3C2)nc1	/	/	/	/	/	i
Cc1ccc(-c2nc3c(c(SCC(=O)Nc4cccc(C(=O)O)c4)n2)Cc2cccc(C)c2O3)cc1	-4.2%	-0.5%	/	/	/	/
CN(C1=C(NC(=O)c2ccccc2)C(=O)c2ccccc2C1=O)C1CCS(=O)(=O)C1 (stereo not given)	17.8µM*	17.8µM*	-24.3%	?	?	31.6µM*
COc1ccc(OCC(O)Cn2c(NCCO)nc3c2c(=O)n(C)c(=O)n3C)cc1 (stereo not given)	-7.2%	-6.9%	/	/	/	/
COc1cc2c(cc1OC)C(C)N(C(=O)Nc1ccccc1)CC2 (stereo not given)	5.4%	11.9%	2.59µM*	2.91µM*	-12.0%	i
O=C(c1cncc(Br)c1)N1CCC(N2CCCC2)CC1	/	/	/	/	-1.7%	/
CCN1CCN(Cc2ccc(NC(=O)c3ccc(C)c(NC(=O)c4nccnc4N)c3)cc2C(F)(F)F)CC1	?	-117.6%	?	?	28.2µM*	?
CC(C)(C)n1nnnc1C(C1CC1)N1CCN(C/C=C/c2ccccc2)CC1 (stereo not given)	-10.7%	1.9%	5.9%	0.1%	3.1%	?
O=C(Nc1ccc(F)cc1F)c1cc2ccc3cccnc3c2[nH]1	-3.9%	-22.3%	/	/	/	/
O=C(NCCc1nc2ccccc2[nH]1)c1ccc(Cl)c([N+](=O)[O-])c1	-29.7%	-44.0%	5.3%	0.1%	6.3%	i
Cc1ccc(O)c(-c2ccnc3cc(-c4ccc(Cl)cc4)nn23)c1	12.2%	-13.8%	/	/	1.6%	i
Cc1c(F)cccc1Cn1cnc2c(cnn2C(C)(C)C)c1=O	-18.5%	-21.0%	/	/	/	/
CCOC(=O)c1ccccc1NC(=O)Cn1cc(C(=O)c2cccc(OC)c2)c(=O)c2ccc(C)nc21	2.4%	-46.2%	/	/	10.8%	i
Cc1ccc(NC(=O)c2ccc3c(=O)n4nc(Nc5ccccc5C)sc4nc3c2)cc1C	?	2.82µM*	/	/	-31.1%	i
SMILES	TGFb inhibitor	HepG2 tox	HT1080 IDH1KD tx	HT1080NT lethal	ATXN2 expr inh	ATXN viability
Cc1cc(C)c2c(n1)nn1c(C)c(CCC(=O)NCc3ccc(Cl)cc3)c(C)nc21	-9.0%	-3.8%	/	/	-2.9%	i
COc1cc(-c2oc3ccc(C)cc3c(=O)c2O)cc(OC)c1OC	2.51µM*	-42.3%	/	/	?	/
CN(CCO)C(=O)c1cn(C2CCN(Cc3c(F)cccc3Cl)CC2)nn1	/	/	/	/	/	i
CCOC(=O)/C=C/S(=O)(=O)c1ccc(NC(C)=O)cc1	?	2µM*	?	?	?	?
O=C(Nc1ccc(Br)cc1F)c1ccc2nc(CCc3ccccc3)oc2c1	20.7%	-0.1%	/	/	22.7%	i
Cc1ccc(S(=O)(=O)NCC(=O)N/N=C/c2ccc(Cl)cc2Cl)cc1	?	-50.8%	3.7%	15.6%	9.1%	?
C#CC[N+](C)(C)CCCCCCCCC	-28.9%	-48.0%	?	?	?	i
COc1cc(-c2nccc3cc4c(cc23)OCO4)cc(OC)c1OC	7.8%	-6.9%	4.61µM*	?	-23.4%	?
N=C1C(c2nc(-c3ccc(Cl)cc3)cs2)=C(O)CN1CCCN1CCOCC1	-5.4%	-43.1%	?	23.1µM*	-4.8%	i
CC(C)c1ccc(CC(=O)N2CCC2(C)C(=O)NCc2cccc3ccccc23)cc1 (stereo not given)	-14.6%	-21.6%	?	?	-25.9%	i
CCC1CN(CCNC(=O)c2cccc3nccnc23)Cc2cc(OC)ccc2O1 (stereo not given)	/	/	/	/	/	i
S=C(NCCCN1CCOCC1)N1CCN(c2nc(-c3ccccc3)cs2)CC1	-18.7%	-27.9%	23.1µM*	18.4µM*	?	i
C=C1[C@@H](O)[C@H](CC(C)C)N(Cc2ccccc2Br)S1(=O)=O	8.91µM*	10µM*	?	23.1µM*	-27.6%	/
CN(C)c1ccc(/C=C/c2cc[n+](C)c3ccc4ccccc4c23)cc1	2µM*	-91.9%	/	/	/	/
CCC1CN(Cc2cn[nH]c2-c2ccccc2)Cc2cc(OC)ccc2O1 (stereo not given)	/	/	/	/	/	i
CCc1ccc(NC(=O)Nc2cn(C)c(=O)c3ccccc23)cc1	-23.9%	-17.7%	/	/	/	/
CCCCNc1nc(NCc2ccccc2)nc2ccccc12	/	/	16.4µM*	?	22.4µM*	31.6µM*
Nc1nc2n[nH]nc2c(=O)[nH]1	?	-56.6%	0.116µM*	?	6.8%	?
OC1CCCN(Cc2c3ccccc3cc3ccccc23)C1 (stereo not given)	-12.8%	-12.0%	?	?	17.8µM*	i
CCNc1ccc(-c2nc(-c3ccccn3)no2)cc1[N+](=O)[O-]	-24.7%	-28.8%	/	/	45.4%	i
O=C(N/N=C/c1ccc([N+](=O)[O-])s1)c1ccncc1	?	12.6µM*	?	-20.4%	?	i
O=C(/C=C/c1c(F)cccc1Cl)c1ccc(F)cc1	?	15.8µM*	?	?	-13.0%	i

Screens: PubChem, National Center for Advancing Translational Sciences (NCATS)
